# Key:
# Test in all cases: PBM binding z-score (relative to random genomic background probes); higher = stronger binding; sequences stand for … in GC…GCGATTGACAGCGTAGAATGAAGG
# [1] = system: FXR:RXRa (NR concentration 270 nM, RXRa partner concentration 90 nM)
# Procedure, shortened: (§1)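 Custom Agilent 4×180K protein-binding microarrays carried double-stranded probes, each with a 34-nt variable region. These regions held direct-repeat seeds, single-nucleotide variants, half-site ablations and random human genomic background sequences. Ligand-free nuclear receptor dimers were incubated on the arrays for 1 h, antibodies against each partner (one per run) detected binding, and scanned fluorescence was regression-normalized. Binding z-scores take the random background probes as reference.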
# [2] = system: LXRa:RXRa (NR concentration 270 nM, RXRa partner concentration 90 nM)
# Procedure, shortened: as §1
# [3] = system: LXRa homodimer (NR concentration 270 nM)
# Procedure, shortened: as §1
# [4] = system: LXRb:RXRa (NR concentration 270 nM, RXRa partner concentration 90 nM)
# Procedure, shortened: as §1
# [5] = system: LXRb homodimer (NR concentration 270 nM)
# Procedure, shortened: as §1
# [6] = system: PPARa:RXRa (NR concentration 270 nM, RXRa partner concentration 90 nM)
# Procedure, shortened: as §1
# [7] = system: PPARg:RXRa (NR concentration 180 nM, RXRa partner concentration 90 nM)
# Procedure, shortened: as §1
# [8] = system: PPARg:RXRa 270nM:90nM, anti-RXR (NR concentration 270 nM, RXRa partner concentration 90 nM)
# Procedure, shortened: as §1
# [9] = system: PPARg:RXRa 30nM:10nM, anti-RXR (NR concentration 30 nM, RXRa partner concentration 10 nM)
# Procedure, shortened: as §1
# [10] = system: PPARg:RXRa 90nM:30nM, anti-RXR (NR concentration 90 nM, RXRa partner concentration 30 nM)
# Procedure, shortened: as §1
# [11] = system: PPARg:RXRa DBDmut IVT, anti-RXR (DBD mutation: RXRa K156A/R161A, NR concentration 270 nM, RXRa partner concentration 90 nM)
# Procedure, shortened: as §1
# [12] = system: PPARg:RXRa IVT, anti-PPARg (NR concentration 270 nM, RXRa partner concentration 90 nM)
# Procedure, shortened: as §1
# [13] = system: PPARg DBDmut:RXRa IVT, anti-PPARg (DBD mutation: PPARg1 K132A/R137A, NR concentration 270 nM, RXRa partner concentration 90 nM)
# Procedure, shortened: as §1
# [14] = system: PPARg DBDmut IVT, anti-PPARg (DBD mutation: PPARg1 K132A/R137A, NR concentration 270 nM)
# Procedure, shortened: as §1
# [15] = system: PPARg homodimer (NR concentration 180 nM)
# Procedure, shortened: as §1
# [16] = system: PXR:RXRa (NR concentration 270 nM, RXRa partner concentration 90 nM)
# Procedure, shortened: as §1
# [17] = system: PXR homodimer (NR concentration 270 nM)
# Procedure, shortened: as §1
# [18] = system: RARa:RXR (NR concentration 270 nM, RXRa partner concentration 90 nM)
# Procedure, shortened: as §1
# [19] = system: RARa homodimer (NR concentration 270 nM)
# Procedure, shortened: as §1
# [20] = system: RARb:RXRa (NR concentration 270 nM, RXRa partner concentration 90 nM)
# Procedure, shortened: as §1
Sequence,PBM binding z-score [1],PBM binding z-score [2],PBM binding z-score [3],PBM binding z-score [4],PBM binding z-score [5],PBM binding z-score [6],PBM binding z-score [7],PBM binding z-score [8],PBM binding z-score [9],PBM binding z-score [10],PBM binding z-score [11],PBM binding z-score [12],PBM binding z-score [13],PBM binding z-score [14],PBM binding z-score [15],PBM binding z-score [16],PBM binding z-score [17],PBM binding z-score [18],PBM binding z-score [19],PBM binding z-score [20]
AGAATGAGTTTAAGATCAGGGAAACAGAATACAT,-0.0291,-0.0527,-0.102,-0.0907,-0.243,-0.0432,0.814,-0.0778,0.203,0.0165,-0.319,-0.227,0.514,0.367,0.191,0.341,0.729,0.163,0.965,0.406
CCTAGTTGGTCAAGGTCACACGCGCTATAGGTAC,4.49,3.9,2.29,3.34,0.902,4.29,3.54,3.95,1.23,3.1,2.5,3.82,0.145,0.325,2.68,4.09,2.6,4.13,1.78,4.39
GCGACTGGGGCAAAACAGGTTACCATAAGGTTGG,0.267,0.15,-0.287,0.476,-0.432,1.12,1.22,0.615,-0.338,-0.0458,3.9,3.17,-0.443,-0.478,-0.0203,0.334,-0.325,0.794,-0.332,0.897
CCAGACAGGTGAGTAGGTAACTCAGCCTCGATTA,0.327,0.14,0.0547,-0.023,-0.401,0.695,0.545,0.565,-0.111,0.0174,2.01,1.66,-0.259,-0.369,1.08,-0.277,-0.0681,0.388,0.546,0.279
TCATATAGGTAAAAGGTGAAAGTGGGTGTGGTAA,2.2,2.19,0.716,2.45,0.97,5.49,9.05,8.74,8.47,9.1,5.36,5.24,0.898,1.26,2.63,2.31,1.28,3.5,2.39,2.22
TCTTTTAGTTGATTAGGGCAACCGAAACAGCGGA,1.17,0.955,0.422,0.976,2.11,1.45,0.152,2.66,4.27,3.34,2.25,2.54,2.77,2.73,1.2,0.77,0.929,0.951,1.25,1.79
ACTATTAGTTGAGACGAGGGCGACCGATAGGTTG,0.0775,-0.2,0.0498,-0.401,8.35e-05,-0.485,0.629,-0.198,0.0514,-0.0518,0.0234,-0.184,0.772,0.784,0.303,0.205,0.117,0.144,0.456,0.332
ATCTCTAGGTAACCAAGTTCAGGGAATGCCGAAC,0.126,0.821,0.817,0.638,0.621,1.28,0.946,1.03,0.158,0.596,3.23,2.89,0.704,1.55,0.857,2.04,1.49,0.735,0.329,1.15
CTTTACGGGTCACTGACAGGTTATAGCATTTGGA,5.62,5.09,1.02,3.91,0.469,5.46,5.06,5.14,2.12,4.01,4.85,4.95,0.913,1.44,2.33,3.9,0.619,5.01,0.972,4.14
ACAGACAGGTGAGTGAAGGAAACTCAGCTGGACG,-0.54,-0.517,-0.15,-0.792,-0.646,-1.08,0.519,-0.724,-0.177,-0.368,0.214,0.274,-0.163,-1.04,-0.703,-0.793,-0.677,-0.777,-0.124,-0.0129
CCGAGTGGGGCAAAGGTTACCATACTCAGTACGA,1.45,1.82,0.144,2.37,-0.506,5.65,11,9.62,8.52,11,4.47,6.13,0.0641,-0.366,3,2.82,0.105,4.13,0.606,2.44
CCTTACGGGTCACTCCAGTTTATAGCATCGGAGT,5.02,6.61,0.838,3.77,-0.0101,4.4,3.25,3.3,1.11,2.27,2.98,3.39,0.913,0.686,2.32,6.04,1.06,3.6,0.603,3.74
ACATACAGGTGATGAAGGTAACTCAGGCTATCAT,0.328,0.419,0.233,0.198,-0.055,0.484,1.06,0.534,0.477,0.425,1.27,1.16,1.17,0.566,0.36,0.132,0.441,0.745,0.688,0.588

# Source: the supplement of paper PMC6555819
